Screening data deposited in PubChem by National Center for Advancing Translational Sciences (NCATS).
TDP1 cell noCPT: qHTS for Inhibitors of human tyrosyl-DNA phosphodiesterase 1 (TDP1): qHTS in cells in absence of CPT. DT40 Tdp1-/- hTDP1 cells, no CPT, ATP luminescence, 48 h. Potency, µM (doses to about 46.2 µM), for inactives: top-dose activity change, negative = growth inhibition, usual class: inhibitors. hit rate 15% among 420,000; also: potency is read from the fitted curve at half-maximal effect; % is scaled to controls: 0 for no effect and ±100 for the full control effect; nearly all actives have a fitted effect of over 55% in size
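Seeded 400 DT40-hTDP1 cells/well (vehicle DMSO, no 20 nM CPT); pinned compounds; ≥48 hr at 37 °C; CellTiter-Glo luminescence as viability measure.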
miR-21 act: qHTS Assay for Modulators of miRNAs and/orActivators of miR-21 | HeLa miR-21 FLuc reporter, luciferase, 48 h | Potency, µM (titrated, usually from 38.3 µM), for the others: at the highest dose activity change, positive = activation, actives largely listed as activators | 340,000 tested, under 10 active;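 also: % of control where 0% means no effect; miR-21 action dims this reporter so a rising signal means less miR-21 action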
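Compounds were titrated across several concentrations (up to approximately 40 uM) and incubated 48 hours with HeLa miR-21-FLuc reporter cells (miR-21 target sequence downstream of FLuc, endogenous miR-21). Readout was firefly luciferase luminescence after lytic detection reagent.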
uPA generation: qHTS for Inhibitors of Cell Surface uPA Generation; AID 540303, 2011; cell surface uPA generation assay, qHTS; Potency, µM (doses to about 38.3 µM), inactives show at the top dose activity change, negative = inhibition, usual class: inhibitors; hit rate 0.31% among 330,000; active = well fitted inhibition curve with a large enough effect; inconclusive = small, poorly fitted or top-dose-only effect; inactive = no such curve, though single readings can be large or run the other way; tested in mouse RAW 264.7 cells; also: potency is read from the fitted curve at half-maximal effect; % is scaled to controls: 0 for no effect and ±100 for the full control effect; nearly all actives have a fitted effect of over 55% in size
TDP1 cell CPT: qHTS for Inhibitors of human tyrosyl-DNA phosphodiesterase 1 (TDP1): qHTS in cells in presence of CPT | hit rate 12% among 420,000 | chicken DT40 Tdp1-/-;hTDP1 cells + 20 nM CPT, ATP luminescence, 48 h | Potency, µM (doses to about 46.2 µM), without a hit: at the top dose activity change, negative = growth inhibition, most hits filed as inhibitors | AID 686979, 2013; also: potency is read from the fitted curve at half-maximal effect; % is scaled to controls: 0 for no effect and ±100 for the full control effect; nearly all actives have a fitted effect of over 55% in size
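Chicken DT40 Tdp1-/- cells stably complemented with human TDP1 were seeded at 400 cells/well in medium containing 20 nM camptothecin, exposed to pin-transferred compounds, and grown at 37 °C for at least 48 hr. Viability was read as ATP luminescence.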
TDP1 inh: qHTS Assay for Inhibitors of Tyrosyl-DNA Phosphodiesterase (TDP1); AID 485290, 2010; Potency, µM (titrated, usually from 130 µM), for inactives: at the top dose activity change, negative = inhibition, usual class: inhibitors; recombinant TDP1, AlphaScreen DNA substrate cleavage; Tyrosyl-DNA phosphodiesterase 1 (Homo sapiens), Q9NUW8; hit rate 0.28% among 350,000; also: potency is read from the fitted curve at half-maximal effect; % is scaled to controls: 0 for no effect and ±100 for the full control effect; nearly all actives have a fitted effect of over 40% in size
Target sequence (Q9NUW8 whole entry, looked up): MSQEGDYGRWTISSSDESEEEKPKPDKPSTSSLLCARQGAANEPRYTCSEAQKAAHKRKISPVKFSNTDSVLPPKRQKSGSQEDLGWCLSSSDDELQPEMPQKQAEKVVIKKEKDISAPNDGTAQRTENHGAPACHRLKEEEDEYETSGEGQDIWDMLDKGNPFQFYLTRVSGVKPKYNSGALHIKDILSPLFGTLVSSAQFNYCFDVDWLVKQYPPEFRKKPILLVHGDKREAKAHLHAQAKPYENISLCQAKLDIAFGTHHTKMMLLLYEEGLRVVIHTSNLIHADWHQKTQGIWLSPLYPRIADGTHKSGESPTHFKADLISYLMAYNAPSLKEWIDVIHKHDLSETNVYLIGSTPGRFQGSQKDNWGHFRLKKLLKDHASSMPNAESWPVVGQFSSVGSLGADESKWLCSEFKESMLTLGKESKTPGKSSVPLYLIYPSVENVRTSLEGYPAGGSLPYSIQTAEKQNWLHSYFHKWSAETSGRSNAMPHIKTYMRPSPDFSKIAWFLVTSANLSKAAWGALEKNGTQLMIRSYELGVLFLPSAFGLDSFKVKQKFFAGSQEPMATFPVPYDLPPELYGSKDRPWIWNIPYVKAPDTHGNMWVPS
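E. coli-derived human Tdp1, 1 nM final. Cpd preinc 15 min RT; substrate 15 nM final, 5 min RT; AS bead mix 10 ug/ml final, 10 min RT. Signal loss = tyrosine-FITC cleavage. No-enzyme wells = max signal.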
Starred values were filed as active, the others as inactive. Compounds with a hit are over-represented: about 16% of the library has one in this group of screens. Unless noted, calls follow the shape of the dose curve; as a rule, active = well fitted curve in the direction sought with a large enough effect; inconclusive = small, poorly fitted or top-dose-only effect, or another doubt; inactive = no such curve, though single readings can be large; an effect the other way counts as inactive or inconclusive.

Results for CCc1nnc(NC(=O)CCC(=O)N2CCN(Cc3cc(Cl)ccc3OC)CC2)s1 ?
TDP1 cell noCPT: -18%; miR-21 act: 1%; uPA generation: 0%; TDP1 cell CPT: -13%; TDP1 inh: 8%

Results for CC(=O)c1cc(C#N)c(SCc2ccccn2)nc1C ?
TDP1 cell noCPT: 6%; miR-21 act: -72%; uPA generation: -8%; TDP1 cell CPT: 16%; TDP1 inh: 1%

Results for COc1cccc(CNC(=O)c2c3c(nc4ccccc24)C(=O)N(C2CCCCC2)C3)c1 ?
TDP1 cell noCPT: 21µM*; miR-21 act: 18%; TDP1 cell CPT: 13µM*; TDP1 inh: 7%

How did COC(=O)c1ccccc1NC(=O)CCc1ccccc1 do in these assays?
TDP1 cell noCPT: inconclusive; miR-21 act: -22%; uPA generation: -5%; TDP1 cell CPT: -6%; TDP1 inh: -5%

Results for FC(F)(F)c1cccc(Cl)c1 ?
TDP1 inh: 10%

How did CCN(CC)C(=O)/C(=C/c1cn(S(=O)(=O)N(C)C)c2ccccc12)NC(=O)c1ccc(OC)cc1 do in these assays?
TDP1 cell noCPT: 21µM*; miR-21 act: -1%; uPA generation: 3%; TDP1 cell CPT: inconclusive; TDP1 inh: 8%

Results for CCNC(=S)Nc1ccc2c(c1)c(=O)n(C)n2-c1ccc(C(C)(C)C)cc1 ?
TDP1 cell noCPT: inconclusive; TDP1 cell CPT: 26µM*

What do the screens show for `COC(=O)c1cc(C)ccc1/C=C1/Cc2c(C)cc(C)cc2C1=O`?
TDP1 cell noCPT: inconclusive; uPA generation: -8%; TDP1 cell CPT: 9.2µM*

Results for CCc1ccc2nc(NC3=NCN(CCN4CCOCC4)CN3)nc(C)c2c1 ?
miR-21 act: -8%; TDP1 inh: -4%

How did O=C(Cc1ccc(NC(=O)C2CCCN(C(=O)CCc3ccccc3)C2)cc1)Nc1cccc(C(=O)N2CCCC2)c1 (stereo unspecified) do in these assays?
TDP1 cell noCPT: 13µM*; uPA generation: -19%; TDP1 cell CPT: 23µM*

Results for COc1cc(CN2CCCC(C(=O)Nc3cccc(-n4cccn4)c3)C2)ccc1F (stereo unspecified) ?
TDP1 cell noCPT: 26µM*; miR-21 act: 7%; uPA generation: -5%; TDP1 cell CPT: inconclusive; TDP1 inh: 4%

Results for O=C(NCCCN1CCOCC1)c1cc(C(=O)C2CC2)c[nH]1 ?
TDP1 cell noCPT: -5%; miR-21 act: 0%; uPA generation: -4%; TDP1 cell CPT: -15%; TDP1 inh: 1%

Results for Cc1cc(C)n(CCc2nc(-c3ccc(C(C)(C)C)cc3)cs2)n1 ?
TDP1 cell noCPT: 12µM*; miR-21 act: -6%; uPA generation: inconclusive; TDP1 cell CPT: 23µM*; TDP1 inh: -3%

Results for CCOC(=O)c1ccc(Nc2cc(-c3ccccc3)nc(C)n2)cc1 ?
TDP1 cell noCPT: inconclusive; miR-21 act: -1%; TDP1 cell CPT: -29%; TDP1 inh: -4%

What do the screens show for `CCCCn1c(CCc2ccccc2)nc2cc3[nH]c(=O)c(C(C)C)nc3cc21`?
TDP1 cell noCPT: inconclusive; miR-21 act: 6%; uPA generation: 22%; TDP1 cell CPT: inconclusive

How did Cn1c(=O)[nH]c(=O)c2c1[nH]c(=S)n2Cc1ccc(Cl)cc1 do in these assays?
TDP1 cell noCPT: -14%; miR-21 act: -7%; uPA generation: -9%; TDP1 cell CPT: -25%

Results for Cc1cccc(-c2nc(=S)c3c(o2)CCCC3)c1 ?
TDP1 cell noCPT: inconclusive; miR-21 act: -52%; TDP1 cell CPT: inconclusive; TDP1 inh: 3%

Results for CCOCCCn1c(SCC(=O)Nc2ccccc2CC)nc2ccccc2c1=O ?
TDP1 cell noCPT: 16µM*; miR-21 act: 8%; TDP1 cell CPT: 16µM*; TDP1 inh: 0%

What do the screens show for `N#CCCN(C(=O)CN1c2cccc3cccc(c23)S1(=O)=O)c1ccccc1`?
TDP1 cell noCPT: -25%; uPA generation: 0%; TDP1 cell CPT: -9%; TDP1 inh: 0%

Results for COc1ccc(-c2cc3ccc(O)c(CN4CCCC(C)C4)c3oc2=O)cc1 (stereo unspecified) ?
TDP1 cell noCPT: 16µM*; miR-21 act: -5%; TDP1 cell CPT: inconclusive; TDP1 inh: -11%

What do the screens show for `Cc1ccc(S(=O)(=O)NCCC2=CCCCC2)cc1`?
TDP1 cell noCPT: -26%; uPA generation: 4%; TDP1 cell CPT: -8%; TDP1 inh: -1%

What do the screens show for `COc1cc(/C=C2\C(=O)ON=C2c2ccccc2)cc(Br)c1O`?
TDP1 cell noCPT: 10µM*; miR-21 act: -5%; uPA generation: 1%; TDP1 cell CPT: 6.5µM*

Results for O=C(CN1CCOCC1)N/N=C/c1ccccc1 ?
TDP1 cell noCPT: -6%; miR-21 act: 2%; uPA generation: 0%; TDP1 cell CPT: -7%; TDP1 inh: 0%

Results for Cc1onc(-c2ccccc2Cl)c1C(=O)N1CCCc2ccccc21 ?
TDP1 cell noCPT: inconclusive; miR-21 act: 24%; uPA generation: -26%; TDP1 cell CPT: inconclusive; TDP1 inh: 3%

How did NC(=O)c1ccccc1NC(=O)Nc1ccc(F)c(Cl)c1 do in these assays?
TDP1 cell noCPT: inconclusive; miR-21 act: -7%; uPA generation: -23%; TDP1 cell CPT: inconclusive; TDP1 inh: -3%

Results for CCOC(=O)c1nnc(-c2ccccc2)nc1Sc1c(Cl)cccc1Cl ?
TDP1 cell noCPT: 16µM*; miR-21 act: 27%; uPA generation: -5%; TDP1 cell CPT: 21µM*; TDP1 inh: 8%

Results for CCOc1ccccc1N(C)C(=O)C1CCCN(c2ncnc3onc(-c4ccc(F)cc4)c23)C1 (stereo unspecified) ?
TDP1 cell noCPT: 8.2µM*; miR-21 act: -2%; TDP1 cell CPT: 12µM*; TDP1 inh: -3%

How did Cc1cccc(C)c1Nc1sc(C(=O)c2ccccc2)c(N)c1C(=O)Nc1ccc(F)cc1 do in these assays?
TDP1 cell noCPT: 21µM*; miR-21 act: 15%; TDP1 cell CPT: inconclusive; TDP1 inh: 7%
